Measured values as given in PubChem BioAssay (Tox21).
Records with an inconclusive call do not appear. Active and inactive are the calls of the source. Unless noted, calls follow the shape of the dose curve; as a rule, active = well fitted curve in the direction sought with a large enough effect in the repeat runs; inconclusive = weak or mixed curves; inactive = no such curve, though single readings can be large; an effect the other way counts as inactive or inconclusive.

Experiments:
[1] = qHTS assay to identify small molecule antagonists of the retinoid acid receptor (RAR) signaling pathway - cell viability counter screen (AID 1159551); also: nearly all actives have a fitted effect of over 35% in size; also: potency is read from the fitted curve at half-maximal effect
Method in brief: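 C3RL4 cells were seeded overnight at 37 C, then treated with compounds plus 1 uM (final) retinol for 6 h at 37 C. Viability was read as ATP by CellTiter-Glo luminescence after 30 min at room temperature.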

[2] = qHTS assay to identify small molecule antagonists of the retinoic acid receptor (RAR) signaling pathway (AID 1159552; also: nearly all actives have a fitted effect of over 50% in size; also: potency is read from the fitted curve at half-maximal effect)
Method in brief: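 Cells of the C3RL4 line were seeded, incubated overnight, then dosed with compounds in DMSO followed immediately by retinol (1 uM final). Six hours later luciferase detection reagent went in; signal was measured after 30 min at RT.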

[3] = qHTS assay to identify small molecule agonists of the retinoic acid receptor (RAR) signaling pathway (AID 1159553); also: potency is read from the fitted curve at half-maximal effect; as to activation: % is scaled to controls: 0 for no effect and ±100 for the full control effect
Method in brief: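 C3RL4 cells carrying a RARE luciferase reporter were plated overnight at 37 C, then exposed to compounds in DMSO for 6 hr at 37 C and 5% CO2. Luminescence was read 30 min after luciferase reagent addition at room temperature.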

[4] = qHTS assay to identify small molecule antagonists of the estrogen related receptor (ERR) signaling pathway from Tox21 library - cell viability counter screen (AID 1224834); also: nearly all actives have a fitted effect of over 30% in size; also: potency is read from the fitted curve at half-maximal effect
Method in brief: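 ERR reporter cells were plated 6 h before compound addition, then exposed to test compounds in DMSO for 17.5 h at 37 C. Viability was read as CellTiter-Fluor fluorescence after a 30-minute incubation at 37 C.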

[5] = target: Luciferin 4-monooxygenase (Photinus pyralis) (UniProt P08659); assay: qHTS assay to identify small molecule inhibitors of firefly luciferase (AID 1224835); also: nearly all actives have a fitted effect of over 25% in size; also: potency is read from the fitted curve at half-maximal effect
Chain of Luciferin 4-monooxygenase (Photinus pyralis) (P08659 whole entry, looked up): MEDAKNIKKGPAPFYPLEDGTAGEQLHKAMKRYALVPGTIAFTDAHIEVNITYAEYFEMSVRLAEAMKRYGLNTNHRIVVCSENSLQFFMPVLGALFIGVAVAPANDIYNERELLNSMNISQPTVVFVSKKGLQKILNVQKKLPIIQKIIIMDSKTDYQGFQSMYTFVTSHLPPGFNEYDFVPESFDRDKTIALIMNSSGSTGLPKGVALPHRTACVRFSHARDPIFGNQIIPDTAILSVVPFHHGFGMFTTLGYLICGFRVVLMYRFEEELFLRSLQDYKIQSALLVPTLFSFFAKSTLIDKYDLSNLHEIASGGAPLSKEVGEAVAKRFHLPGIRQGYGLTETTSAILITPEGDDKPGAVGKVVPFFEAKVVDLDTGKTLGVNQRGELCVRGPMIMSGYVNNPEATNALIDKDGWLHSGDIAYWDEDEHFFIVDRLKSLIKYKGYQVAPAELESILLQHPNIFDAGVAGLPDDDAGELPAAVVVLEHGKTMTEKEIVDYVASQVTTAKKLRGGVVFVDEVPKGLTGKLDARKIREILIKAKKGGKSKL
Method in brief: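 Biochemical qHTS: compounds run as interplate titrations against purified firefly enzyme, with D-luciferin and ATP each at its KM concentration. Light output recorded by CCD imaging.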

[6] = target: Nuclear receptor subfamily 1 group I member 3 (Homo sapiens) (UniProt Q14994); assay: qHTS assay to identify small molecule antagonists of the constitutive androstane receptor (CAR) signaling pathway (AID 1224838); also: nearly all actives have a fitted effect of over 40% in size; also: potency is read from the fitted curve at half-maximal effect
Chain of Nuclear receptor subfamily 1 group I member 3 (Homo sapiens) (Q14994 whole entry, looked up): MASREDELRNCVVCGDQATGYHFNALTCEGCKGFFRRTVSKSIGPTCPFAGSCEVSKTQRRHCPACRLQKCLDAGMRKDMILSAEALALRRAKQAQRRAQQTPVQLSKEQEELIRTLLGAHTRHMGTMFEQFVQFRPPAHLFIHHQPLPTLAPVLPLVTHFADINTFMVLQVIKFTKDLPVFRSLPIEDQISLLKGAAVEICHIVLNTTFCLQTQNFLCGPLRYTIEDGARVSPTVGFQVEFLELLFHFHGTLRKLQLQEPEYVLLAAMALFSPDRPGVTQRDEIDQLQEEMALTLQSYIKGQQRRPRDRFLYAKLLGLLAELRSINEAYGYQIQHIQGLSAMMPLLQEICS
Method in brief: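 HepG2 cells stably co-transfected with hCAR and a CYP2B6-2.2kb luciferase reporter were seeded 4 h before compound addition at 15 concentrations. Cells were stimulated with 50 nM CITCO (final) for 24 h at 37 C; luciferase luminescence was then read.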

[7] = qHTS assay to identify small molecule antagonists of the estrogen related receptor signaling pathway with the pleiotropic PPARgamma coactivator (PGC) from Tox21 10K library (AID 1224841; call rule not given here; also: actives are mostly falling curves and most rising ones were filed inactive; nearly all actives have a fitted effect of over 50% in size; also: potency is read from the fitted curve at half-maximal effect)
Method in brief: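 PGC/ERR reporter cells were seeded at 2,000 cells/well and held 6 hours at 37 C/5% CO2 before pin-tool addition of compounds in DMSO. After 18 hours at 37 C, One-Glo was added and luminescence read after 30 minutes at room temperature.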

[8] = qHTS assay to identify small molecule agonists of the estrogen related receptor signaling pathway with the pleiotropic PPARgamma coactivator (PGC) from Tox21 10K library (AID 1224842); also: % is scaled to controls: 0 for no effect and ±100 for the full control effect; nearly all actives have a fitted effect of over 15% in size
Method in brief: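 PGC/ERR reporter cell line, 2,000 cells per well, incubated 6 h at 37 C before 23 nL compound in DMSO was added. After 18 h at 37 C, One-Glo luminescence read following 30 min at room temperature.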

[9] = target: Thyrotropin receptor (Homo sapiens) (UniProt P16473); assay: qHTS assay to identify small molecule agonists of the thyroid stimulating hormone receptor (TSHR) signaling pathway (AID 1224843; calls by dose curve; also: nearly all actives have a fitted effect of over 45% in size; also: potency is read from the fitted curve at half-maximal effect; as to activation: % is scaled to controls: 0 for no effect and ±100 for the full control effect)
Chain of Thyrotropin receptor (Homo sapiens) (P16473 whole entry, looked up): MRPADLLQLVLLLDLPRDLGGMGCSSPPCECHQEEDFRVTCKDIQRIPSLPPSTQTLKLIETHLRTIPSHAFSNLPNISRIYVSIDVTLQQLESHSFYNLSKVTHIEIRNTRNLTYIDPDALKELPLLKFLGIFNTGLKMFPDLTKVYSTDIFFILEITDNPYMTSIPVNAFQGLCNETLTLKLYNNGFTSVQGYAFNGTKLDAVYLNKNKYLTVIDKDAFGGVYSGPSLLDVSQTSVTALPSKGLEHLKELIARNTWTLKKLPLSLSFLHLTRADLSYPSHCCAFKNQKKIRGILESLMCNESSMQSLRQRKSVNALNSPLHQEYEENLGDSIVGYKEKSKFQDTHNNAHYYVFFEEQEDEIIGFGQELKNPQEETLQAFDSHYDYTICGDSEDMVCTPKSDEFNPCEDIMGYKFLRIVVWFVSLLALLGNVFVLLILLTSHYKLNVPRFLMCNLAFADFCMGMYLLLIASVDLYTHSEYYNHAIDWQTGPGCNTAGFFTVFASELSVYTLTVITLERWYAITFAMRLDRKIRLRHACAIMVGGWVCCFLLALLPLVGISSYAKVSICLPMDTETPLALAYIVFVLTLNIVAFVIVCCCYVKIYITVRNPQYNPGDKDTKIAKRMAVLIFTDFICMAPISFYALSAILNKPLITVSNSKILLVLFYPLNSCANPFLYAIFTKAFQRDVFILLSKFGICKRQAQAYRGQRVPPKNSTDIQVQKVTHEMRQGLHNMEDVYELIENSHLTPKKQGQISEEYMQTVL
Method in brief: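 TSHR-HEK293 cells in agonist mode, 30 min room-temperature step, then cAMP measured by competitive HTRF (cAMP-d2 with anti-cAMP cryptate) after 1 h at room temperature. Tested at 15 concentrations in triplicate.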

[10] = qHTS assay to identify small molecule agonists of the constitutive androstane receptor (CAR) signaling pathway - cell viability counter screen (AID 1224836); also: nearly all actives have a fitted effect of over 45% in size; also: potency is read from the fitted curve at half-maximal effect
Method in brief: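 HepG2-CYP2B6-hCAR, 2500 cells/well, 4 h pre-incubation; cpd 15 conc + PK11195 0.75 uM final; 23 h, 37 C/5% CO2; CellTiter-Fluor, fluorescence.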

[11] = qHTS assay to identify small molecule antagonists of the constitutive androstane receptor (CAR) signaling pathway - cell viability counter screen (AID 1224837); also: nearly all actives have a fitted effect of over 45% in size; also: potency is read from the fitted curve at half-maximal effect
Method in brief: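 HepG2 cells stably expressing hCAR and a CYP2B6-2.2kb reporter were plated and pre-incubated 4 hr at 37 C/5% CO2, then given compounds at 15 concentrations plus 50 nM CITCO (final). After 23 hr, viability was read by CellTiter-Fluor fluorescence.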

[12] = qHTS assay to identify small molecule antagonists of the estrogen related receptor signaling pathway with the pleiotropic PPARgamma coactivator (PGC) from Tox21 10K library - cell viability counter screen (AID 1224840; active = well fitted cell-killing curve with a large enough effect in the repeat runs, not every such curve was filed as active; also: nearly all actives have a fitted effect of over 40% in size; also: potency is read from the fitted curve at half-maximal effect)
Method in brief: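 PGC/ERR cells were seeded at 2,000 cells/well and left 6 hours at 37 C/5% CO2 before pin-tool addition of compounds in DMSO. After 17.5 hours at 37 C, CellTiter-Fluor was added and fluorescence read 30 minutes later.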

[13] = target: Nuclear receptor subfamily 1 group I member 3 (Homo sapiens) (UniProt Q14994); assay: qHTS assay to identify small molecule agonists of the constitutive androstane receptor (CAR) signaling pathway (AID 1224839); also: nearly all actives have a fitted effect of over 15% in size; also: potency is read from the fitted curve at half-maximal effect
Method in brief: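 HepG2-CYP2B6-hCAR cells, 2500/well, 4 h pre-incubation; compounds 15 conc.; PK11195 0.75 uM final; 24 h, 37 C/5% CO2; ONE-Glo luciferase read.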

[14] = qHTS assay to identify small molecule antagonists of the estrogen related receptor (ERR) signaling pathway (AID 1224819; also: potency is read from the fitted curve at half-maximal effect; nearly all actives have a fitted effect of over 50% in size)
Method in brief: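 ERR reporter cells were plated at 2,000 cells/well and left 6 h at 37 C/5% CO2 before pin-tool transfer of compounds in DMSO. After 18 h at 37 C, One-Glo was added and luminescence was read 30 min later at room temperature.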

[15] = qHTS assay to identify small molecule agonists of the estrogen related receptor (ERR) signaling pathway (AID 1224820); also: % is scaled to controls: 0 for no effect and ±100 for the full control effect
Method in brief: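 ERR reporter cell line (from NTP), 2,000 cells/well, incubated 6 h before compound addition, then 18 h at 37 C. Luminescence measured 30 min after One-Glo reagent at room temperature.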

[16] = qHTS assay to identify small molecule agonists of the estrogen related receptor signaling pathway with the pleiotropic PPARgamma coactivator (PGC) (AID 1224823); also: % is scaled to controls: 0 for no effect and ±100 for the full control effect
Method in brief: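 PGC/ERR reporter cells seeded 6 h, then exposed to compounds (23 nL in DMSO) for 18 h at 37 C. One-Glo luciferase luminescence read after 30 min at room temperature.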

[17] = qHTS assay to identify small molecule agonists of the RXR signaling pathway - cell viability counter screen (AID 1159529); also: potency is read from the fitted curve at half-maximal effect; nearly all actives have a fitted effect of over 50% in size
Method in brief: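 HEK 293T RXRa-bla cells, 2% CS-FBS; 5 h settle; cpd 16 h 37 C, 5% CO2; CellTiter-Glo 30 min RT, luminescence. Tetraoctyl ammonium bromide as positive control.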

ON=C1CCCC1
inactive: Potency [1] | Potency [2] | Potency [3] | Potency [5] | Potency [6] | Potency [8] | Potency [9]
active: Potency [4] 25.2 µM | Potency [7] 63.3 µM

CCC(Cl)C(Cl)C(Cl)CC(Cl)C(Cl)C(C)Cl (centres undefined)
inactive: Potency [1] | Potency [2] | Potency [3] | Potency [4] | Potency [5] | Potency [10] | Potency [11] | Potency [12]

NNc1nc(-c2ccccc2)cs1
inactive: Potency [1] | Potency [2] | Potency [10] | Potency [11] | Potency [7] | Potency [8] | Potency [9]
active: Potency [3] 70.5 µM | Potency [4] 7.05 µM | Potency [5] 32.6 µM | Potency [13] 49.9 µM

CC[C@@]1(O)C(=O)OCc2c1cc1n(c2=O)Cc2cc3c(CN(C)C)c(O)ccc3nc2-1
inactive: Potency [1] | Potency [3] | outcome [15] | outcome [16] | Potency [5] | Potency [13] | Potency [8] | Potency [9]
active: Potency [2] 3.76 µM | Potency [14] 750 nM | Potency [6] 0.15 µM | Potency [7] 16.8 µM

Cc1cc(=O)oc2cc(N(C)C)ccc12
inactive: Potency [1] | Potency [2] | Potency [3] | Potency [6] | Potency [7] | Potency [8] | Potency [9]

NC(=O)C1(N2CCCCC2)CCN(CCCN2c3ccccc3CCc3ccc(Cl)cc32)CC1
active: Potency [17] 21.3 µM | Potency [4] 29.8 µM | Potency [12] 26.6 µM
inactive: Potency [5] | Potency [13]

CCN(C(=O)c1cc(C)cc(OC[C@H](C)Nc2ccncc2)c1)C(C)C
inactive: Potency [1] | Potency [2] | Potency [3] | Potency [4] | Potency [5] | Potency [10] | Potency [11] | Potency [12] | Potency [9]

CC(C)c1ccc2c(c1)CC[C@H]1[C@](C)(CN)CCC[C@]21C
inactive: Potency [5] | Potency [8] | Potency [9]
active: Potency [17] 21.9 µM

CCC1OCC(COc2ccc(Oc3ccccc3)cc2)O1 (centres undefined)
inactive: Potency [1] | Potency [2] | Potency [4] | Potency [10] | Potency [11] | Potency [6] | Potency [12] | Potency [7]
active: Potency [3] 3.44 µM | Potency [5] 17.8 µM

CCCCCCCC[N+](CCCCCCCC)(CCCCCCCC)CCCCCCCC
active: Potency [1] 27.3 µM | Potency [4] 24.3 µM | Potency [10] 9.67 µM | Potency [11] 9.67 µM | Potency [12] 21.6 µM
inactive: Potency [13] | Potency [8]

CC(=O)S[C@@H]1CC2=CC(=O)CC[C@]2(C)[C@H]2CC[C@@]3(C)[C@@H](CC[C@@]34CCC(=O)O4)[C@H]12
inactive: Potency [1] | Potency [4] | Potency [5] | Potency [10] | Potency [13] | Potency [9]
active: Potency [6] 54.5 µM

O=C(Nc1cccc(Cl)c1)OCC#CCCl
active: Potency [4] 54.5 µM | Potency [5] 44.8 µM | Potency [10] 54.5 µM | Potency [11] 38.6 µM | Potency [12] 48.6 µM | Potency [7] 21.7 µM
inactive: Potency [1] | Potency [8]

Cc1cc(O)c(Cl)c(C)c1Cl
inactive: Potency [1] | Potency [2] | Potency [4] | Potency [5] | Potency [10] | Potency [11] | Potency [6] | Potency [13] | Potency [12] | Potency [7] | Potency [8] | Potency [9]

O=[N+]([O-])c1cc([N+](=O)[O-])c2ccc(S(=O)(=O)O)cc2c1O
active: Potency [4] 12.1 µM | Potency [10] 27.1 µM | Potency [11] 24.2 µM | Potency [12] 24.2 µM
inactive: Potency [1]

C/C=C1/C(=O)C[C@H]2[C@@H]3CCC4=CC(=O)CC[C@]4(C)[C@H]3CC[C@]12C
inactive: Potency [1] | Potency [5]
active: Potency [4] 60.9 µM | Potency [13] 8.61 µM

Cc1cccc(CN2CCN(C(c3ccccc3)c3ccc(Cl)cc3)CC2)c1 (centres undefined)
inactive: Potency [1] | Potency [4] | Potency [5] | Potency [10] | Potency [11] | Potency [12] | Potency [8]

CCCCCCCCCCCCCCCCCC[N+](C)(C)Cc1ccccc1
inactive: Potency [13] | Potency [8]
active: Potency [1] 61.7 µM | Potency [2] 24.6 µM | Potency [4] 49 µM | Potency [10] 55 µM | Potency [11] 55 µM | Potency [6] 49 µM | Potency [12] 55 µM | Potency [7] 30.9 µM | Potency [9] 55 µM

CCN1/C(=C/C=C/c2sc3ccccc3[n+]2CC)Sc2ccccc21
inactive: activation [13] -9.24% [at 19 µM] | activation [8] -14.5% [at 19 µM] | activation [9] 1.82% [at 19 µM]
active: Potency [1] 14.6 µM | Potency [4] 5.8 µM | Potency [5] 9.52 µM | Potency [10] 13 µM | Potency [11] 11.6 µM | Potency [6] 14.6 µM | Potency [12] 6.51 µM

CCC(C)(C)C1CCCCC1OC(C)=O (centres undefined)
inactive: Potency [1] | Potency [2] | Potency [4] | Potency [5] | Potency [10] | Potency [11] | Potency [6] | Potency [13] | Potency [12] | Potency [7] | Potency [8] | Potency [9]

O=C1CCCc2c1cc1ccc3cccc4ccc2c1c34
inactive: Potency [1] | Potency [2] | Potency [10] | Potency [12] | Potency [9]
active: Potency [5] 11.4 µM

CCCCCCCCn1sc(Cl)c(Cl)c1=O
inactive: Potency [13]
active: Potency [1] 13.7 µM | Potency [2] 27.3 µM | Potency [5] 3.56 µM | Potency [10] 30.6 µM
